Laboratory results taken from PubChem BioAssay (NCI).
About 83,000 compounds went through this panel and 20% of them were active in at least one assay; those are over-represented in the sample as a whole.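 Plates (96-well) were seeded with cells, treated with compound at one concentration, and incubated for 48 hours before percent growth was determined.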 Active and inactive are the calls of the source. The calls were made as follows: active = growth percent below 10; inactive = the rest.

Assays:
Assay in all cases: NCI-60 one-dose screen, 48 h (100 = growth as untreated, 0 = no growth, -100 = all killed)
Settings in all cases: 10 µM
SK-MEL-2 melanoma = test system: SK-MEL-2 melanoma
SN12C renal = test system: SN12C renal
UO-31 renal = test system: UO-31 renal
TK-10 renal = test system: TK-10 renal
ACHN renal = test system: ACHN renal
CAKI-1 renal = test system: CAKI-1 renal
A498 renal = test system: A498 renal
CCRF-CEM leukemia = test system: CCRF-CEM leukemia
MOLT-4 leukemia = test system: MOLT-4 leukemia
SR leukemia = test system: SR leukemia
RPMI-8226 leukemia = test system: RPMI-8226 leukemia
OVCAR-8 ovarian = test system: OVCAR-8 ovarian
OVCAR-5 ovarian = test system: OVCAR-5 ovarian
OVCAR-4 ovarian = test system: OVCAR-4 ovarian
SK-OV-3 ovarian = test system: SK-OV-3 ovarian
IGROV1 ovarian = test system: IGROV1 ovarian
OVCAR-3 ovarian = test system: OVCAR-3 ovarian
HS 578T breast = test system: HS 578T breast
NCI/ADR-RES ovarian = test system: NCI/ADR-RES ovarian

Measured: growth

COc1ccc(C(=O)n2nc(CC(=O)NCc3ccccc3)nc2N)cc1
inactive: SK-MEL-2 melanoma 97.5% | SN12C renal 92.5% | UO-31 renal 82.9% | TK-10 renal 103% | ACHN renal 117% | CAKI-1 renal 110% | A498 renal 110% | CCRF-CEM leukemia 104% | MOLT-4 leukemia 89.8% | SR leukemia 93.6% | RPMI-8226 leukemia 117% | OVCAR-8 ovarian 115% | OVCAR-5 ovarian 113% | OVCAR-4 ovarian 105% | SK-OV-3 ovarian 107% | IGROV1 ovarian 93.7% | OVCAR-3 ovarian 118% | HS 578T breast 103% | NCI/ADR-RES ovarian 112%

FC(F)(F)c1ccc(-c2cnc(Cl)nc2NC2CCCCCC2)cc1
active: SK-MEL-2 melanoma -4.24% | ACHN renal 5.68% | RPMI-8226 leukemia -4.84% | OVCAR-3 ovarian 3.4%
inactive: SN12C renal 18.2% | UO-31 renal 23.5% | TK-10 renal 32.1% | CAKI-1 renal 67.5% | A498 renal 89.9% | CCRF-CEM leukemia 26.3% | MOLT-4 leukemia 85.1% | SR leukemia 39.2% | OVCAR-8 ovarian 15.2% | OVCAR-5 ovarian 28.7% | OVCAR-4 ovarian 10.6% | SK-OV-3 ovarian 56.1% | IGROV1 ovarian 27.7% | HS 578T breast 41.1% | NCI/ADR-RES ovarian 74.2%

CN(C)CCCN(Cc1ccccc1O)C(=S)Nc1ccc(Cl)cc1
inactive: SK-MEL-2 melanoma 112% | SN12C renal 98.2% | UO-31 renal 78.8% | TK-10 renal 104% | ACHN renal 95% | CAKI-1 renal 99.7% | A498 renal 77.5% | CCRF-CEM leukemia 109% | MOLT-4 leukemia 106% | SR leukemia 95% | RPMI-8226 leukemia 93.5% | OVCAR-8 ovarian 98.2% | OVCAR-5 ovarian 110% | OVCAR-4 ovarian 111% | SK-OV-3 ovarian 107% | IGROV1 ovarian 106% | OVCAR-3 ovarian 112% | HS 578T breast 89% | NCI/ADR-RES ovarian 104%

O=C(COCc1c(-c2ccccc2)no[n+]1[O-])Nc1nc(-c2ccc(Cl)cc2)cs1
inactive: SK-MEL-2 melanoma 105% | SN12C renal 100% | UO-31 renal 80.8% | TK-10 renal 113% | ACHN renal 112% | CAKI-1 renal 105% | A498 renal 97.9% | CCRF-CEM leukemia 90.5% | MOLT-4 leukemia 102% | SR leukemia 98.2% | RPMI-8226 leukemia 109% | OVCAR-8 ovarian 101% | OVCAR-5 ovarian 109% | OVCAR-4 ovarian 111% | SK-OV-3 ovarian 95.1% | IGROV1 ovarian 112% | OVCAR-3 ovarian 102% | HS 578T breast 99.6% | NCI/ADR-RES ovarian 101%

O=C(COc1ccc(-c2nc3ccccc3[nH]2)cc1)N=Nc1c(O)[nH]c2ccccc12
active: CCRF-CEM leukemia 4.95% | SR leukemia 1.13%
inactive: SK-MEL-2 melanoma 113% | SN12C renal 91.7% | UO-31 renal 93.4% | TK-10 renal 128% | ACHN renal 98.7% | CAKI-1 renal 99.2% | A498 renal 86.4% | MOLT-4 leukemia 91.8% | RPMI-8226 leukemia 71.5% | OVCAR-8 ovarian 78.4% | OVCAR-5 ovarian 116% | OVCAR-4 ovarian 15.5% | SK-OV-3 ovarian 105% | IGROV1 ovarian 99.5% | OVCAR-3 ovarian 62.5% | HS 578T breast 103% | NCI/ADR-RES ovarian 108%

COc1ccc(Nc2nc(NCc3ccccc3)c3ccccc3n2)cc1
active: OVCAR-8 ovarian 6.75% | OVCAR-4 ovarian -37.2% | HS 578T breast -3.28%
inactive: SK-MEL-2 melanoma 63.4% | SN12C renal 69.5% | UO-31 renal 58.9% | TK-10 renal 40.6% | ACHN renal 15.6% | CAKI-1 renal 35.7% | A498 renal 38.9% | CCRF-CEM leukemia 68.4% | MOLT-4 leukemia 81.8% | SR leukemia 45.2% | RPMI-8226 leukemia 75.9% | OVCAR-5 ovarian 78.7% | SK-OV-3 ovarian 13.4% | IGROV1 ovarian 42.5% | OVCAR-3 ovarian 14.8% | NCI/ADR-RES ovarian 39.7%

CCc1ccc(Nc2cc(C)nc3nc(C)nn23)cc1
active: TK-10 renal -6.1% | ACHN renal -2.86% | CAKI-1 renal 0.395% | CCRF-CEM leukemia -10.6% | MOLT-4 leukemia -20.7% | SR leukemia -20.9% | RPMI-8226 leukemia -35.2% | OVCAR-8 ovarian -69.2% | OVCAR-4 ovarian -13.1% | OVCAR-3 ovarian -92.2% | NCI/ADR-RES ovarian -29.5%
inactive: SK-MEL-2 melanoma 14.5% | SN12C renal 26.2% | UO-31 renal 13.4% | A498 renal 34.7% | OVCAR-5 ovarian 26.4% | SK-OV-3 ovarian 38.3% | IGROV1 ovarian 32.8% | HS 578T breast 50.8%

CCCn1c(=O)c2c(nc(-c3cccc(OCCCCl)c3)n2C)n(CCC)c1=O
active: ACHN renal 3.03% | A498 renal -10.8% | OVCAR-4 ovarian 0.205% | SK-OV-3 ovarian 7.41%
inactive: SK-MEL-2 melanoma 75.6% | SN12C renal 37.3% | UO-31 renal 27.8% | TK-10 renal 36.5% | CAKI-1 renal 43.7% | CCRF-CEM leukemia 86.3% | MOLT-4 leukemia 73.2% | SR leukemia 59.6% | RPMI-8226 leukemia 83.9% | OVCAR-8 ovarian 33.9% | OVCAR-5 ovarian 73.1% | IGROV1 ovarian 30.2% | OVCAR-3 ovarian 21.7% | HS 578T breast 31.4% | NCI/ADR-RES ovarian 35.9%
